Compound activity: PubChem BioAssay, several laboratories
Rows were chosen to be rich in hits. Some 1.7% of all compounds tested hit in one or more screens of this group.
Neddylation inh: inhibitors of human cullin neddylation | P61081+Q13564 | TR-FRET cullin neddylation, biochemical | inhibition, % at 25 µM | 0.58% of 360,000 active | AID 651699; in the data active = inhibition above about 36%
SUMO1 PPI mod: SUMO1-SIM interaction modulation; inhibition, % at 20 µM; 0.33% of 360,000 active; SUMO1 binding to a labelled peptide, TR-FRET, 1 h; in the data active = inhibition above about 37%
Rin1 Abl inh: inhibitors of human Rin1-Abl protein interaction | inhibition, % at 7.35 µM | P00519+Q13671 | TR-FRET Rin1/Abl binding, biochemical | 0.4% of 360,000 active; in the data active = inhibition above about 5%, passing the limit was not always enough
ATG4B inhibitor: blocks human ATG4B protease cleavage of LC3 substrate. ATG4B cleavage of LC3-PLA2, NBD-HPC fluorescence, 1 h. inhibition, % at 8.33 µM. 0.51% of 340,000 active. Q9Y4P1; in the data active = inhibition above about 40%
Target sequence (Q9Y4P1 whole entry, looked up): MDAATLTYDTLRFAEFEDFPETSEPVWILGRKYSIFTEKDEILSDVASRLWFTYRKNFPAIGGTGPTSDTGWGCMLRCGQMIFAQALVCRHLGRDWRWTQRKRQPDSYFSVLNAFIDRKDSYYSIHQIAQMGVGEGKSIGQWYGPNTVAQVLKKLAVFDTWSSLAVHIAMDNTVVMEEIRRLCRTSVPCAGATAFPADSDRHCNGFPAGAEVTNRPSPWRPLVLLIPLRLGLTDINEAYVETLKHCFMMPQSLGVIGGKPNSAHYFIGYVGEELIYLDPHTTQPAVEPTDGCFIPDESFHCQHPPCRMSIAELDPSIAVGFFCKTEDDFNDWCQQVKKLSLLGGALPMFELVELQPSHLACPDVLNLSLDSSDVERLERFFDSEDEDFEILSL
ATG4B confirm: confirmation of human ATG4B inhibitors; inhibition, % at 8.33 µM; ATG4B protease fluorescent substrate cleavage assay; 92% of 320 active; shares compounds with ATG4B inhibitor; in the data active = inhibition above about 39%
PLA2 counter: inhibits human PLA2, flagging false ATG4B inhibitors; inhibition, % at 8.33 µM; shares compounds with ATG4B inhibitor; AID 588402; purified PLA2, NBD-C6-HPC fluorescence, 45 min; 66% of 1,600 active; in the data active = inhibition above about 50%
Target sequence (P04054 whole entry, looked up): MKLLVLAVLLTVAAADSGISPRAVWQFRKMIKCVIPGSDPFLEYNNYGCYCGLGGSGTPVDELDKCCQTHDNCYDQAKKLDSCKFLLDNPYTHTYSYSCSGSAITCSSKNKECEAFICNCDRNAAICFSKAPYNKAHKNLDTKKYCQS
* marks the source's active call; other numbers are inactive results; x = no result given.

SMILES	Neddylation inh	SUMO1 PPI mod	Rin1 Abl inh	ATG4B inhibitor	PLA2 counter	others
CCOC(=O)c1ccc(S(=O)(=O)N2CCN(C(=O)c3cccc(S(=O)(=O)N4CC(C)OC(C)C4)c3)CC2)cc1 (centres undefined)	-13.5	3.0	1.8	-5.4	x
Cc1cccc2nc(-c3ccccc3)nc(N3CCC(O)(c4ccc(Cl)cc4)CC3)c12	-2.8	1.1	0.1	41.5*	22.5
CC(C)C(=O)Nc1ccc2nn(-c3ccc(F)cc3)nc2c1	x	-11.7	-0.6	2.3	x
NC(=O)NN=C1CCC(OCc2ccccc2)CC1CC(=O)O (centres undefined)	3.5	0.1	3.0	x	x
COC(=O)c1ccc(NC(=O)c2ccc(OC(C)=O)c(OC)c2)cc1	10.8	9.8	1.8	-38.8	x
Cc1ccc(N2C(=O)CN(Cc3sccc3C)C2=S)cc1C	-0.6	-0.2	-1.2	95.2*	94.3*
COc1ccc(C(=O)c2[nH]c(N)c(C(=O)NCCc3c[nH]c4ccccc34)c2-c2ccccc2Br)cc1	26.7	0.5	x	x	x
CCN(CC)C(=O)c1cccc(-c2csc(C(C)(O)c3ccc(OC)cc3)n2)c1 (centres undefined)	-4.6	10.8	-2.8	x	x
Cc1ccc(/C=c2\sc3nc(-c4ccccc4Br)nn3c2=O)o1	-0.3	24.0	-8.9	48.0*	-6.6
Cc1cccc(OCC(=O)Nc2ccc(C(=O)Nc3ccccc3C(=O)O)cc2)c1	18.2	25.6	-1.1	x	x
O=C(NCCc1ccccc1Cl)c1cc(COc2ccc(F)cc2F)on1	2.3	-1.0	-2.2	45.6*	55.3*
O=C(Nc1ccccc1Cc1ccccc1)c1ccccc1NS(=O)(=O)c1ccc(Cl)s1	16.4	8.6	0.6	81.5*	83.1*
COCCN=c1scc(-c2cc(OC)c(OC)c(OC)c2)n1/N=C/c1c(C)[nH]c2ccccc12	12.9	0.6	-3.8	42.6*	70.6*
CCOC(=O)[C@]12Cc3c(cc(OC)c(OC)c3OC)[C@H]1N(C1CCCCC1)C(=O)c1cc(OC)ccc12	6.3	3.3	x	x	x
CSCCNC(=O)C1(C)CCN1C(=O)C/C=C/c1ccccc1 (centres undefined)	-5.9	-1.6	-0.4	x	x
O=C(N/N=C/c1ccc(OCc2ccc(F)cc2)cc1)c1ccccc1	5.8	-2.1	3.0	-6.3	x
CC1=C(C(=O)N2CCCCCC2)CC(CC(=O)NCCc2ccccn2)C(=O)N1Cc1ccc(C(C)(C)C)cc1 (centres undefined)	-3.4	5.5	x	x	x
NC(=O)C1CCN(c2nc(-c3cccs3)cs2)CC1	17.6	-20.6	-0.4	45.2*	54.0*
CC(C)C(=O)O/N=C(\N)c1ccc(Oc2ccc(Cl)cc2)c([N+](=O)[O-])c1	-20.4	-29.3	1.8	-0.4	x
CCOc1ccc2oc(C(=O)Nc3ccc(N4CCOCC4)cc3)c(C)c2c1	16.9	-0.8	2.8	-20.5	x
Cn1c(O)c(/C=N/NC(=O)c2cc3ccccc3cc2O)c2ccccc21	x	-8.7	-1.9	31.5	x
COc1cc(/C=C/C(=O)O)cc(S(=O)(=O)Nc2cc(Cl)c(Cl)cc2Cl)c1OC	14.2	15.9	-4.7	41.1*	7.3	ATG4B confirm=52.1*
CCNS(=O)(=O)c1ccc(CCC(N)=O)cc1	0.0	0.6	5.7	-0.4	x
Cc1cc(NCc2ccc(F)cc2)nc2cc(Cl)ccc12	-6.8	2.2	-0.4	51.0*	74.5*
CC1=Nc2ccccc2/C1=C/c1sc(=S)n(-c2cccc(C(=O)O)c2)c1O	-236.2	-69.5	-3.3	59.6*	85.2*
SMILES	Neddylation inh	SUMO1 PPI mod	Rin1 Abl inh	ATG4B inhibitor	PLA2 counter	others
C/C=C/c1ccc2c(c1)O[C@H](CN(C)C(=O)NC1CCCC1)[C@H](C)CN([C@H](C)CO)S2(=O)=O	-3.8	-1.8	-0.3	x	x
CCCCN1C(=O)C(CC(=O)NCCN2CCOCC2)CC(C(=O)N(CC)CC)=C1C (centres undefined)	-6.6	3.5	-1.9	x	x
Cc1cc(C)c(NC(=O)CNC(=O)c2cc(C3CC3)nc3c2cnn3C(C)C)c(C)c1	x	-1.0	-1.1	x	x
CC(C)CN(C(=O)COc1ccc(Br)cc1C=O)C1CCS(=O)(=O)C1 (centres undefined)	-3.1	-2.9	1.0	44.6*	53.1*
COc1ccc(CN2C(=O)CCC2(C)c2nnnn2-c2ccc3c(c2)OCCO3)cc1 (centres undefined)	-0.9	6.5	x	x	x
COc1ccc(Cl)cc1NC(=O)Nc1cccc([N+](=O)[O-])c1C	-5.5	-4.5	-4.0	78.3*	85.8*
CC(C)(C)c1nc(SCC(=O)c2ccccc2)c2ccccc2n1	-206.0	-0.4	-0.4	50.5*	31.8	ATG4B confirm=69.7*
COc1ccc2c(c1OC)C(=O)OC2Nc1nc(-c2ccc(-c3ccccc3)cc2)cs1 (centres undefined)	x	-4.9	0.1	64.3*	46.7	ATG4B confirm=39.5*
O=c1[nH][nH]c2c1[C@H](c1ccc(F)cc1)O[C@H](CCC(F)(F)F)C2	-2.3	3.3	x	x	x
COc1cc2c(cc1NC(=O)COC(=O)[C@@H](NS(=O)(=O)c1ccccc1)C(C)C)oc1ccccc12	-18.5	1.0	0.1	75.8*	82.5*
CCc1ccccc1N(CC)C(=O)C1CCN(c2ncnc3c2nc2n3CCCCC2)CC1	6.5	-5.2	0.9	52.5*	65.6*
O=C1C(=O)N(C/C=C/c2ccccc2)c2ccccc21	0.8	-31.9	0.2	49.3*	54.1*
Cc1cccc(NC(=S)NC2CCSc3ccccc32)c1 (centres undefined)	-13.3	1.2	-1.4	41.9*	54.0*
Cc1ccc(C)c(C(C)NC(=S)NCc2ccc(F)cc2)c1 (centres undefined)	0.9	-0.6	3.6	48.7*	50.3*
Oc1nc(Nc2ccc(Cl)cc2Cl)sc1/C=C1\C=Nc2ccccc21	7.1	19.4	-1.9	78.3*	23.4	ATG4B confirm=22.2
C[C@@H]1CN([C@H](C)CO)C(=O)c2cc(NC(=O)Cc3ccccc3)ccc2O[C@H]1CN(C)Cc1ccc(Oc2ccccc2)cc1	-2.6	2.0	-1.6	55.6*	67.7*
O=Cc1cc(Cl)ccc1OCCN1CCC(Cc2ccccc2)CC1	-0.5	-0.2	-0.4	84.4*	86.8*
O=C(COc1ccccc1Cl)N1CCN(c2ccccn2)CC1	23.0	-8.8	1.4	91.9*	-4.7
COc1ccccc1CNC(=O)c1ccccc1OCc1ccc(F)cc1	-1.5	2.1	2.7	44.4*	27.5	ATG4B confirm=74.8*
CCCCCCCCN1C(=O)[C@H](CC(=O)NCC23CC4CC(CC(C4)C2)C3)C[C@@]2(C(=O)OCC)CCC=C12	12.5	5.0	x	x	x
Cc1cccc(/C=C/c2onc(C)c2S(=O)(=O)N2CCC(C(=O)N3CCCCCC3)CC2)c1	-1.7	-10.3	2.4	40.4*	52.4*
O=C(NCc1cccc(Cl)c1)c1ccc(S(=O)(=O)Nc2cccc(C(F)(F)F)c2)cc1	10.4	6.8	-0.7	57.7*	59.9*
Cc1cccc(C)c1OCc1cc(C(=O)N2CCN(c3ccccn3)CC2)no1	-8.9	-2.1	0.7	57.0*	53.0*
CC(C)[C@H](NS(=O)(=O)c1ccccc1)C(=O)OCC(=O)Nc1ccccc1Sc1ccccc1	7.0	-1.0	-2.2	94.5*	92.5*
Cc1[nH]n(-c2ccccc2)c(=O)c1C(C[N+](=O)[O-])c1ccccc1Cl (centres undefined)	2.6	7.8	2.5	-3.7	x
